Assay outcomes from PubChem.
RORgamma inh – inhibitors of mouse ROR gamma transcriptional activity; P51450; Drosophila S2 Gal4-RORgamma UAS-luciferase reporter, 20 h; Potency, µM (series often up to 53.6 µM), for the others: top-dose activity change, negative = inhibition, usual class: inhibitors; 5.4% of 310,000 active; AID 2551; note: nearly all actives have a fitted effect of over 60% in size
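Luminescence from a UAS-regulated Photinus luciferase reporter in stably transfected Drosophila Schneider cells is measured; decreased signal marks ROR gamma inhibition. Fusion expression is induced by 700 uM copper sulfate for 20 hr.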
12-LOX inh – blocks human arachidonate 12S-lipoxygenase; AID 1671190; Potency, µM (titrated, usually from 108 µM), inactives show at the highest dose activity change, negative = inhibition, most hits filed as inhibitors; purified 12hLO, xylenol orange hydroperoxide absorbance; 1.1% of 580,000 active
Target sequence (P18054 whole entry, looked up): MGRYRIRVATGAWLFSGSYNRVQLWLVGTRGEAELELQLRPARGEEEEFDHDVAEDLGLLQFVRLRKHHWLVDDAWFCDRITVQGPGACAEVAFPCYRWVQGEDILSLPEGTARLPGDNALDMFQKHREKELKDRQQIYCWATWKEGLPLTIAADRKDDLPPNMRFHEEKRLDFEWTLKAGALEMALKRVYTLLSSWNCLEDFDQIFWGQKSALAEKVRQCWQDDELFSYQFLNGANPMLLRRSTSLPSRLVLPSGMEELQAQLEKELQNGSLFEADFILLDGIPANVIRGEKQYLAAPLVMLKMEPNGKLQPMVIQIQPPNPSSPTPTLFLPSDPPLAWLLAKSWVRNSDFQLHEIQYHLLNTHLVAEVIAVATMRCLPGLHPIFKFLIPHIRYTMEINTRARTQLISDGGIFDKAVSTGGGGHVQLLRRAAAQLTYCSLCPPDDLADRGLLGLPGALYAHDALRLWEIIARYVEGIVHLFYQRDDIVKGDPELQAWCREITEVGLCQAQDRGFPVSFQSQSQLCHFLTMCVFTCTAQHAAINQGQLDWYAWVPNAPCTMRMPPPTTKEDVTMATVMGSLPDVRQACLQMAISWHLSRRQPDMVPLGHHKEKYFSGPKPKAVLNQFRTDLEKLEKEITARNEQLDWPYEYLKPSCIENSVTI
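Purified human 12hLO (150 nM final) in 25 mM Hepes, 0.01% Triton X-100, pH 7.0 was preincubated 15 min at room temperature with compound. Then 40 uM arachidonic acid was added, 30 min. Hydroperoxide was read by Fe-XO absorbance ratio 573/405 nm.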
Gal4-VP16 FLuc – inhibits Gal4-VP16 luciferase reporter, ROR gamma counter-screen; Drosophila S2 Gal4-VP16 UAS-luciferase, luminescence, 20 h; Potency, µM (titrated, usually from 53.6 µM), inactives show at the highest dose activity, negative = inhibition, hits mostly inhibitors; 3.5% of 310,000 active;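 note: Gal4-VP16 expression switched on by copper sulfate through the metallothionein promoter; nearly all actives have a fitted effect of over 50% in size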
TDP1 cell noCPT – qHTS for Inhibitors of human tyrosyl-DNA phosphodiesterase 1 (TDP1): qHTS in cells in absence of CPT. 15% of 420,000 active. AID 686978, 2013. DT40 Tdp1-/- hTDP1 cells, no CPT, ATP luminescence, 48 h. Potency, µM (highest dose often 46.2 µM), for inactives: top-dose activity change, negative = growth inhibition, most hits filed as inhibitors; note: nearly all actives have a fitted effect of over 55% in size
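No-CPT arm: Tdp1-/-;hTDP1 DT40 cells (400/well) plus compounds, incubated ≥48 hr at 37 °C. Readout CellTiter-Glo luminescence.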
TDP1 cell CPT – growth inhibition of DT40 Tdp1-/-;hTDP1 cells with camptothecin (screen for TDP1 inhibitors). Potency, µM (top dose mostly 46.2 µM), for the others: at the top dose activity change, negative = growth inhibition, actives largely listed as inhibitors. AID 686979. 12% of 420,000 active. chicken DT40 Tdp1-/-;hTDP1 cells + 20 nM CPT, ATP luminescence, 48 h; note: nearly all actives have a fitted effect of over 55% in size
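Cell growth measured by CellTiter-Glo luminescence after a minimum 48 h, 37 C compound exposure with 20 nM CPT in Tdp1-knockout DT40 cells stably expressing hTDP1, seeded 400/well; qHTS titration format.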
ELG1 DNA repair – blocks ELG1-dependent DNA repair in HEK293T cells; HEK293T ELG1-luciferase reporter, luminescence, 16 h; DNA damage induced by 5-fluorouridine; 2.3% of 330,000 active; Potency, µM (doses to about 46.1 µM), inactives show top-dose activity change, negative = inhibition, usual class: inhibitors; note: nearly all actives have a fitted effect of over 55% in size
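HEK293T cells expressing luciferase-tagged ELG1 (2,000/well) received 5-Fluorouridine plus compound or DMSO for 16 hr at 37 °C. Luciferase was read by ONE-Glo luminescence after 30 min at room temperature.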
* marks the source's active call; other numbers are inactive results; ? = inconclusive; / = no result given; [ ] = another dose, or the depositor's remark. Only some compounds are listed: those with a hit (about 15% of all), similar ones and a draw of the others. Calls come from the whole dose curve; as a rule, active = well fitted curve in the direction sought with a large enough effect; inconclusive = small, poorly fitted or top-dose-only effect, or another doubt; inactive = no such curve, though single readings can be large; an effect the other way counts as inactive or inconclusive. % is set by controls: 0 for no effect and ±100 for the full control effect; potency is the fitted concentration of half-maximal effect.

SMILES	RORgamma inh	12-LOX inh	Gal4-VP16 FLuc	TDP1 cell noCPT	TDP1 cell CPT	ELG1 DNA repair
COC(=O)c1ccc(CSc2nc3c([nH]c4ccccc43)c(=O)n2-c2ccc(OC)cc2)o1	/	-20%	/	18µM*	18µM*	/
COC(=O)[C@]12CCCCC=C1N(Cc1cccc3ccccc13)C(=O)[C@H](CC(=O)N1CCC(c3ccccc3)CC1)C2	/	0%	/	15µM*	?	/
O=C(c1ccccc1)c1ccc2nc(-c3ccco3)c(-c3ccco3)nc2c1	21%	?	?	21µM*	21µM*	?
O=C(NCc1ccccc1)c1cccc(COc2cccc(Cl)c2)c1	43%	0%	3%	-28%	?	?
COc1ccc(C(=O)C[n+]2cccc3cc(OC)ccc32)cc1	23%	-15%	-1%	21µM*	?	-35%
c1ccc(Cc2nnc(-c3ccccc3)o2)cc1	-5%	14%	?	-24%	-13%	?
COc1ccc(C(=O)N2CCc3cc(OC)c(OC)cc3C2COc2ccccc2OC)cc1 (stereo not given)	/	-12%	/	29µM*	16µM*	/
Cc1ccc(C2Cn3cnc(C(=O)N4CCC(C(=O)NCc5ccccc5Cl)CC4)c3CO2)cc1 (stereo not given)	/	48%	/	/	/	/
CC(=O)c1ccc(NC(=O)N[C@H]2CCN3C(=O)[C@@H](Cc4ccccc4)NC(=O)[C@H]23)cc1	/	-18%[176 µM]	/	/	/	/
COC(=O)COc1ccc2c(=O)c(Oc3cccc(C)c3)c(C(F)(F)F)oc2c1	/	-12%	/	/	/	/
CC1CN(C(=S)Nc2ccc(Cl)cc2)CC(C)O1 (stereo not given)	-43%	17%	-25%	13%	-5%	7%
O=S1(=O)CCOC[C@H](Cc2ccccc2)N1Cc1cccc(Cl)c1	/	10%	/	-25%	?	/
CC1CCN(C(=O)CSc2ccc(-c3ccc(F)cc3)nn2)CC1	13%	1%	-2%	?	-12%	-5%
Cc1c(C(=O)NCCN(C)C)oc2c1-c1nn(Cc3ccccc3Cl)cc1CC2	/	-23%	/	?	?	/
CCN(C(=O)CSc1ccccn1)C1CCCCC1	/	-18%	/	15µM*	10µM*	15%
COCCNCCCCSc1ccc(Cl)cc1	0%	?	3%	18µM*	15µM*	0%
N#Cc1cc(C(=O)c2cc(Br)ccc2O)cn(C2CC2)c1=O	-45%	8%	?	-8%	-7%	-12%
CCCCn1c(SCC(=O)Nc2cccc(OC)c2)nc2ccc(N3CCOCC3)cc2c1=O	5µM*	?	13µM*	?	?	?
Cc1nc(Nc2ccc(NC(=O)c3cccs3)cc2)cc(N2CCCCC2)n1	/	-13%	/	/	/	/
COCCCNc1oc(-c2ccc(S(=O)(=O)N3CCCC3)cc2)nc1C#N	/	3%	/	/	/	/
CC(C)(C)C(=O)N1CCC(c2nn(-c3ccc(Cl)cc3)c(=O)[nH]2)CC1	/	3%	/	/	/	/
O=C(CC1CCN(C(=O)C2CCCC2)C1)N1CCOCC1 (stereo not given)	/	33%	/	/	/	/
Cc1ccc(/C([O-])=C(/C(=S)Nc2ccc(SC(F)F)cc2)[n+]2ccccc2)cc1[N+](=O)[O-]	2%	?	-3%	12µM*	?	-10%
NCC12CC3CC(C1)CC(c1ccc(Br)cc1)(C3)C2	-39%	-29%	-15%	15µM*	21µM*	4%
COc1ccc(S(=O)(=O)N2CCN(C(=O)c3sccc3-c3ccccc3)CC2)cc1	/	1%	/	21µM*	15µM*	-1%
SMILES	RORgamma inh	12-LOX inh	Gal4-VP16 FLuc	TDP1 cell noCPT	TDP1 cell CPT	ELG1 DNA repair
O=C(O)C1CCCN1S(=O)(=O)c1ccc(Br)s1 (stereo not given) (tested in a mixture with another compound)	1%	-4%[57.4 µM]	5%[0.365 µM]	-1%	3%	16%
COc1ccc([C@H]2C[C@@H](O)[C@@H](O)[C@@H]2NC(=O)c2cc3ccccc3s2)cc1	/	-11%[176 µM]	/	/	/	/
CCN(C(=O)Cn1ccn2nc3c(c2c1=O)CCCC3)c1ccccc1	/	11%	/	/	/	/
CN(Cc1ccon1)Cc1ccccc1OCC(O)CN1CCCCC1 (stereo not given)	/	49%	/	/	/	/
COC(=O)c1ccc(CN(C)C(=O)c2ccc(Cl)c(S(=O)(=O)NC3CC3)c2)cc1	/	19%	/	/	/	/
COc1cc(NC(=S)NC(=O)c2c(OC)cccc2OC)ccc1NC(=O)c1cccs1	?	?	-6%	9.2µM*	10µM*	?
COc1ccc(N2CCN(CC(O)COc3ccc(C)cc3C)CC2)cc1 (stereo not given)	18%	?	-3%	?	?	?
Cc1ccn(CC(=O)N2CC(F)(F)C[C@H]2c2nc(C3CC3)no2)n1	/	12%	/	/	/	/
CCC(C)c1ccc(NC(=O)C2CCCN(c3ncccn3)C2)cc1 (stereo not given)	16%	0%	-8%	18µM*	21µM*	10%
COc1ccc(Cn2nnnc2C(c2ccccn2)N2CCN(c3cc(Cl)ccc3C)CC2)cc1 (stereo not given)	9%	-27%	-11%	?	29µM*	?
CCOc1ccccc1NC(=S)Nc1ncccc1C	7.1µM*	11µM*	7.1µM*	29µM*	?	?
CCCCNC(=O)CCCn1c(=O)c2ccccc2n(Cc2cccc(Cl)c2)c1=O	/	-23%	/	23µM*	23µM*	/
COC(=O)c1cc(CSC(=N)N)ccc1OCCC(C)C	?	?	?	23µM*	?	-12%
COc1ccccc1NC(=O)CSc1nc2ccccc2c(=O)n1C	44%	6%	?	9.2µM*	15µM*	?
O=C(c1cc2ccccc2cc1O)N1CCN(c2cccc(Cl)c2)CC1	/	-25%	/	?	?	-9%
CC1CCN(C(=O)CN(c2cc(Cl)cc(Cl)c2)S(=O)(=O)c2ccccc2)CC1	/	6%	/	/	/	/
CCOC(=O)c1c(NC(=O)c2ccc(S(=O)(=O)N3CCC(C)CC3)cc2)sc2c1CCN(C(C)C)C2	/	-10%	/	15µM*	23µM*	/
CCNC(=O)NC[C@@H]1C=C(C)[C@H](CC(=O)NCCN2CCOCC2)C[C@H]1C(C)C	/	-3%[176 µM]	/	/	/	/
COCCNc1nc2cc(C(=O)N3CC[C@H]4CNC[C@H]43)ccc2n1C	/	29%	/	/	/	/
O=[N+]([O-])c1ccc(Oc2cccc3cccnc23)c([N+](=O)[O-])c1	8.9µM*	?	?	6.5µM*	5.2µM*	-1%
